HCV inh = qHTS Assay for Inhibitors of Hepatitis C Virus (HCV). Potency, µM (titrated, usually from 41.8 µM), without a hit: top-dose activity change, negative = inhibition, actives largely listed as inhibitors. actives 3.4% (n = 340,000). Huh7.5.1 HCVcc-Cre infection, luciferase reporter, 44 h; active means well fitted inhibition curve with a large enough effect; inconclusive means small, poorly fitted or top-dose-only effect, or another doubt; inactive means no such curve, though single readings can be large or run the other way; further: potency means the concentration at half of the fitted maximal effect; on the % scale 0 is the no-effect control and ±100 the full control effect
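Cells seeded at 1,000/well and cultured 4 h, then compounds added followed by HCVcc-Cre virus (~0.5 moi). After 44 h further culture, luciferase substrate was added, plates held 15 min at room temperature, and luminescence read for 15 sec.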
SARS PLP yeast = qHTS of Yeast-based Assay for SARS-CoV PLP | S. cerevisiae expressing SARS-CoV PLpro, growth rescue | Potency, µM (top dose mostly 32.9 µM), for the others: at the highest dose activity, positive = growth rescue, hits mostly activators | actives 0.19% (n = 330,000); calls by dose curve; further: potency means the concentration at half of the fitted maximal effect; 0% is about no effect; nearly all actives have a fitted effect of over 55% in size
LASV entry inh = qHTS for Inhibitors of binding or entry into cells for Lassa Virus; Lassa virus pseudotype entry inhibition, cell reporter; Potency, µM (top dose mostly 37.9 µM), for inactives: at the highest dose activity change, negative = inhibition, actives largely listed as inhibitors; actives 1.2% (n = 300,000); AID 540256, 2011; calls by dose curve; tested in HEK293 cells; further: potency means the concentration at half of the fitted maximal effect; on the % scale 0 is the no-effect control and ±100 the full control effect; nearly all actives have a fitted effect of over 50% in size
FMDV antiviral = High Throughput Screening for Foot and Mouth Disease Virus Antivirals. AID 1159524, 2015. Potency, µM (doses to about 57.9 µM), for inactives: at the highest dose activity change, negative = inhibition, usual class: inhibitors. actives 1.2% (n = 410,000). FMDV antiviral cell-based qHTS; calls by dose curve; tested in HEK293T cells; further: read-out not given here; potency means the concentration at half of the fitted maximal effect; on the % scale 0 is the no-effect control and ±100 the full control effect; nearly all actives have a fitted effect of over 45% in size
MARV entry inh = qHTS for inhibitors of binding or entry into cells for Marburg Virus; Marburg virus pseudotyped entry inhibition, cell reporter; Potency, µM (top dose mostly 37.8 µM), for the others: at the highest dose activity change, negative = inhibition, hits mostly inhibitors; actives 1.8% (n = 300,000); calls by dose curve; tested in HEK293 cells; further: potency means the concentration at half of the fitted maximal effect; on the % scale 0 is the no-effect control and ±100 the full control effect
HCMV inh = qHTS Assay for inhibitors of the human cytomegalovirus (HCMV); HFF cells, HCMV-luciferase reporter, 72 h; hits give low values; activity change, negative = inhibition, % at 57.5 µM; actives 4.5% (n = 410,000); AID 1259415, 2018; in the data active means activity change below about -60%; inconclusive means no clear call, values can overlap the other calls; inactive means above about -39%; further: on the % scale 0 is the no-effect control and ±100 the full control effect
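Steps: HFFs plated, 16 h 37C; compounds added; HCMV-luciferase added to MOI 1 PFU/cell; 72 h 37C; OneGlo reagent, 5 min room temperature; luminescence read, normalized to controls.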
The depositor's hits bear a star; ? = inconclusive; . = no result shown; [ ] = dose if it differs, or a comment. An excerpt weighted towards active compounds, which were near 8% of everything screened.

SMILES | HCV inh | SARS PLP yeast | LASV entry inh | FMDV antiviral | MARV entry inh | HCMV inh
Cc1ccc(N(CC(=O)Nc2ccc(Cl)cc2)S(=O)(=O)c2cccc3nonc23)cc1 | . | . | -12%[46.1 µM] | 9% | -6%[46.1 µM] | 2
CC(C)CNc1nc(SCC(=O)Nc2ccccc2)nc(N2CCOCC2)n1 | -6% | -1% | -11% | 13% | ? | -36
CN(C)c1ccc(/C=N/NC(=S)NCc2ccco2)cc1 | -4% | 7% | 2.1µM* | -8% | ? | -9
O=C(c1ccc2nc(-c3ccco3)c(-c3ccco3)nc2c1)N1CCN(c2ccccc2)CC1 | ? | -11% | -22% | ? | 16µM* | -108*
CCC1CN(C(=O)Nc2ccc(Br)cc2F)c2ccccc2S1 (stereo unspecified) | . | . | 8%[46.1 µM] | -3% | . | ?
Cc1cc(Cl)ccc1OC(C)C(=O)Nc1ccccc1N1CCOCC1 (stereo unspecified) | 10µM* | -13% | ? | ? | ? | -38
COc1ccc(-c2onc(C)c2C)cc1S(=O)(=O)N1CCC(C)CC1 | . | . | -21%[46.1 µM] | -22% | . | -79*
CCOc1ccc(NC(=O)c2cc(F)c(F)cc2Cl)cc1OCC | -23% | -1% | 3% | 1% | ? | -98*
CCOc1ccc(CC2c3cc(OCC)c(OCC)cc3CCN2C(=O)c2cc(OC)c(OC)c(OC)c2)cc1OCC (stereo unspecified) | ? | 3% | 2.1µM* | ? | ? | 26
CN(Cc1ccccc1)c1nc(N)nc(Cl)c1C=O | 4µM* | 2% | -2% | ? | ? | -29
COc1cccc(OCc2nnc(-c3cccs3)o2)c1 | . | -4% | . | . | . | -77*
CCOC(=O)C(=Cc1ccc(Br)cc1)C(=O)OCC | ? | -4% | ? | 22µM* | ? | -100*
O=C(/C=C/Nc1ccc(F)cc1F)c1ccc(Br)cc1 | 17% | . | 7.1µM* | 13% | ? | 146
COc1ccc(-c2csc3ncnc(N4CCN(c5ccccc5OC)CC4)c23)cc1 | 11µM* | -5% | ? | ? | ? | -17
COc1cc(N)c(Cl)cc1C(=O)OCC(=O)NC(=O)NCc1ccco1 | ? | -9% | -30% | -4% | 0% | -20
Cc1cccc(N2CCN(C(=O)CC(NC(=O)c3ccccc3Cl)c3ccccc3)CC2)c1C (stereo unspecified) | -1% | -19% | ? | -10% | 12µM* | ?
CCOC(=O)Cn1cc(Cn2c3ccccc3c(=O)n2C(C)C)nn1 | . | . | . | -11% | . | -18
Cc1nc2cc(-c3ccsc3-n3c(C)ccc3C)[nH]n2c(=O)c1Cl | 20% | -2% | -1% | 32µM* | -30% | -12
Cc1cccc(C)c1NS(=O)(=O)c1cc2c3c(c1)CCN3C(=O)CC2 | 2% | 2% | 8% | -5% | -24% | -25
C=C(C)[C@@H]1CC=C(CN2CCC(N3CCC(C(=O)N4CCCC4)CC3)CC2)CC1 | ? | -4% | ? | ? | ? | ?
COc1cc(/C=C/[N+](=O)[O-])ccc1OCc1cccc(C(=O)O)c1 | -4% | 1% | 0.63µM* | 10µM* | ? | .
CCN(CC)CCCNc1cc(C)nc2cc(-c3cccs3)nn12 | ? | -1% | -18%[46.1 µM] | -7% | 18µM* | -22
C/C(CC(=O)Nc1ccc(C)c(Cl)c1)=N\NC(=O)c1cccc(O)c1 | 9% | 1% | -6% | 14% | 0% | 23
O=C(c1ccc2nc(-c3ccco3)c(-c3ccco3)nc2c1)N1CCC2(CC1)OCCO2 | 7% | 12% | -6% | 22% | 4% | .
CCn1c(-c2ccc(S(=O)(=O)N3CCOCC3)cc2)csc1=Nc1ccc(C)c(Cl)c1 | . | 6% | ? | ? | . | 3
SMILES | HCV inh | SARS PLP yeast | LASV entry inh | FMDV antiviral | MARV entry inh | HCMV inh
CO[C@@H]1CN(C)C(=O)c2ccc(NC(=O)C3CCCC3)cc2OC[C@@H](C)N(Cc2ccc(F)cc2)C[C@H]1C | . | . | . | -14% | . | -63*
CN(C)c1ccc(CNC(=O)c2cc3ccccn3n2)cc1 | . | . | ? | 29% | . | 78
COc1ccc2c(c1)sc1ncc(C(=O)NCc3ccccc3F)c(=O)n12 | . | . | . | 10% | 4%[46.1 µM] | 9
Cc1ccccc1-c1noc(-c2ccc(N3CCN(C)CC3)c([N+](=O)[O-])c2)n1 | . | . | -2%[46.1 µM] | ? | 22%[46.1 µM] | -75*
O=C(CC[C@H]1O[C@@H](n2cnc3c(NC(=O)c4ccccc4)ncnc32)[C@H](O)[C@@H]1O)NCc1cccc2ccccc12 | . | . | . | -16% | . | -64*
CCn1c(N)c(C(=O)NCCOC)sc1=S | 11% | 7% | -10% | -5% | 0% | 31
CCOc1ccc(CCNS(=O)(=O)c2cc(Br)cc3c2N(C(C)=O)CC3)cc1OCC | . | . | 6%[46.1 µM] | 38% | . | 1
Cc1cc([N+](=O)[O-])nn1Cc1noc(C(=O)NCCc2ccccn2)n1 | 21% | 0% | . | 15% | 13%[46.1 µM] | -7
CC1(C)CC(=O)C2=C(C1)O[C@@]1(CCCCN3C(=O)c4ccccc4C3=O)Cc3ccccc3[C@H]2O1 | . | . | . | . | 11%[14.2 µM] | .
COc1ccc(NC(=O)c2cnc(SC)nc2)cc1 | -13% | 10% | . | 47% | . | 93
COc1cc(NC(=O)C2=C(N3CCOCC3)/C(=C\c3ccc(Br)cc3)CC2)cc(OC)c1OC | 5% | 5% | -10% | ? | ? | 22
CC(=Nc1ccccc1)C1=C(O)C(Cc2ccccc2)NC1=O (stereo unspecified) | 21% | . | -14% | 33% | 6% | -76*
CCOC(=O)/C=C1/N(C)c2ccccc2C1(C)C | 10% | -5% | 13%[46.1 µM] | -9% | 6%[46.1 µM] | -30
COc1ccccc1NC(=O)CC1Sc2ccc(C(F)(F)F)cc2NC1=O (stereo unspecified) | . | . | -5%[46.1 µM] | 0% | . | 7
Cc1[nH]c2ccc(C(=O)NCCCN(C)C3CCCCC3)cc2c1C | -13% | 1% | 17%[46.1 µM] | -6% | ? | -62*
CC(C)(C)c1ccc(CC(=O)N2CCC2(C)C(=O)Nc2cccc3cccnc23)cc1 (stereo unspecified) | . | . | . | -9% | . | 0
Cc1ccc(C)c(N2CCN(CCCNC(=O)Cn3ncc4c5ccccc5n(C)c4c3=O)CC2)c1 | . | . | 1%[46.1 µM] | -12% | -9%[46.1 µM] | -60*
CCCn1c(CCC(=O)Nc2ccccc2Cc2ccccc2)nc2cc(S(=O)(=O)N3CCOCC3)ccc21 | ? | 7% | ? | -11% | 13µM* | -3
CC(C)N1CCC(N2CCN(Cc3ccc(-c4ccc(Cl)cc4)o3)CC2CCO)CC1 (stereo unspecified) | 4µM* | 2% | ? | -15% | 3.2µM* | 29
Fc1ccc(CNC(=S)Nc2cccc(Cl)c2)cc1 | ? | -17% | ? | 4% | -15% | ?
Cc1c(-c2ccccc2)n(-c2ccccc2O)c2nc3c(c(=O)n(C)c(=O)n3C)n12 | . | . | ? | 25µM* | ? | -64*

Compound activity as filed in PubChem.
